Source: PubChem BioAssay (National Center for Advancing Translational Sciences (NCATS))
JMJD2A Tudor inh – blocks the human JMJD2A Tudor domain. AID 504339. Potency, µM (series often up to 114 µM), inactives show at the top dose activity change, negative = inhibition, usual class: inhibitors. AlphaScreen JMJD2A-Tudor / H3K4me3 peptide binding. 4.4% of 390,000 active; also: potency is read from the fitted curve at half-maximal effect; % is scaled to controls: 0 for no effect and ±100 for the full control effect; nearly all actives have a fitted effect of over 50% in size
BAZ2B block – BAZ2B (human) inhibition; Q9UIF8; AlphaScreen BAZ2B-H3K14Ac peptide displacement; Potency, µM (doses to about 114 µM), for the others: at the highest dose activity change, negative = inhibition, actives largely listed as inhibitors; 4.4% of 360,000 active; AID 504333; also: potency is read from the fitted curve at half-maximal effect; % is scaled to controls: 0 for no effect and ±100 for the full control effect; nearly all actives have a fitted effect of over 60% in size
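In this displacement format the biotinylated H3(5-23) peptide acetylated at Lys14 serves as ligand at 50 nM, with BAZ2B at 50 nM in PBS pH 7.4 containing 0.01% Tween-20. Donor and acceptor beads are 10 ug/mL final.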
HP1b binding inh – inhibitors of HP1-beta chromodomain binding to methylated histone tails | P83916 | AlphaScreen HP1-beta / biotin-H3K9me3 peptide binding | Potency, µM (doses to about 114 µM), without a hit: at the top dose activity change, negative = inhibition, usual class: inhibitors | 0.56% of 390,000 active | AID 540317; also: potency is read from the fitted curve at half-maximal effect; nearly all actives have a fitted effect of over 70% in size
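Compound inhibition of the preformed complex between 50 nM HP1-beta and 50 nM biotinylated H3K9me3 peptide was read by AlphaScreen. Buffer was PBS pH 7.4 with 0.01% Tween-20. Incubations ran 30 min at room temperature, with 10 ug/mL donor/acceptor beads.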
PLK1 PBD block – PLK1 (human) polo-box domain binding inhibition; Plk1 PBD binding of FITC phosphopeptide, fluorescence polarization; Potency, µM, without a hit: max response, negative = inhibition, actives largely listed as inhibitors; 2.8% of 360,000 active; also: potency is read from the fitted curve at half-maximal effect; series mostly up to about 57 µM; % is scaled to controls: 0 for no effect and ±100 for the full control effect; nearly all actives have a fitted effect of over 65% in size
KAT2A inh – GCN5L2 (KAT2A) acetyltransferase inhibition | Q92830 | Potency, µM (titrated, usually from 58.9 µM), without a hit: at the highest dose activity change, negative = inhibition, usual class: inhibitors | 0.21% of 390,000 active | GCN5L2 HAT assay, ThioGlo1 CoA-SH fluorescence; also: potency is read from the fitted curve at half-maximal effect; % is scaled to controls: 0 for no effect and ±100 for the full control effect
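GCN5L2 (20nM final) in 50mM HEPES, 0.1mM EDTA pH 7.5, 0.01% Tween-20 was preincubated 15 min at room temperature with compound, then given ThioGlo1 (50uM), H3(1-25) peptide (75uM) and acetyl-CoA (70uM); CoA-thiol fluorescence (Ex340/Em540) was read at 0 and 20 min.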
PI5P4K alpha inh – PI5P4K alpha (human) kinase inhibition | P48426 | PI5P4Kalpha enzyme, ADP-Glo luminescence, 60 min; hits give low values | max response, % | 1.2% of 330,000 active | AID 652105; active = max response of -50% or lower; inconclusive = between -30% and -50%; inactive = -30% or higher; also: value at the top dose of about 77 µM; % is scaled to controls: 0 for no effect and ±100 for the full control effect
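Controls without substrate or without enzyme flank wells where PI5P4Kalpha converts substrate using 5 microM ATP (final). Incubation lasts 60 minutes at room temperature; ADP formed is read by ADP-Glo luminescence.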
An asterisk follows results filed as active; ? = inconclusive; . = not tested or not shown; [ ] = remark or other dose. Hits are enriched below; roughly 7% of the tested compounds scored in any of these assays. Unless noted, calls follow the shape of the dose curve; as a rule, active = well fitted curve in the direction sought with a large enough effect; inconclusive = small, poorly fitted or top-dose-only effect, or another doubt; inactive = no such curve, though single readings can be large; an effect the other way counts as inactive or inconclusive.

SMILES | JMJD2A Tudor inh | BAZ2B block | HP1b binding inh | PLK1 PBD block | KAT2A inh | PI5P4K alpha inh
O=C(NCc1ccccn1)c1nc(-c2cccs2)no1 | -27.1% | 2.3% | 11.8% | 26.7µM* | -7.2% | 0.2
CC1(OC(=O)CCc2ccccc2)C(=O)C=C2C=C(c3ccsc3)OC=C2C1=O (stereo not drawn) | . | 50.1µM* | . | . | 23.7% | .
CCCCCCCCN1[C@@H](CC(=O)O)c2cc(C(F)(F)F)ccc2S1(=O)=O | -17.7% | . | 14.6% | -20.3% | . | -0.1
CC(=O)c1ccc(-c2ccc(C(=O)Nc3nc(-c4ccccn4)cs3)o2)cc1 | -34.1% | . | -2.7% | 26.7µM* | -10.2% | ?
Cc1cccc(OCC(=O)N/N=C2/SCC(=O)N2Cc2ccco2)c1 | -32.3%[11.4 µM] | -18.4% | -14.5% | 10.6µM* | -0.8% | -18.3
CCCC[C@H]1CCCO[C@@](C(=O)NCc2ccccc2)(C(F)(F)F)C1 | 24.8% | . | 45.0% | . | . | .
Cc1ccc2[nH]c3c(c2c1)CN(C(=O)CN1CCN(C(=O)c2ccco2)CC1)CC3 | . | -19.2% | . | . | -2.9% | .
S=c1[nH]nc(-c2cccnc2)n1-c1ccccc1 | 7.94µM* | -29.7% | 21.1% | -7.3% | -1.6% | .
COCCn1c(C)cc(/C=C2/SC(=O)N(C(C)C(=O)OC)C2=O)c1C (stereo not drawn) | ? | ? | -6.0% | -4.5% | -5.8% | 3.2
CCCCn1nnnc1NCc1cccnc1 | ? | -3.6% | 7.3% | 2.99µM* | -3.5% | ?
S=c1[nH]nc(-c2cccc(Cl)c2)n1Cc1ccccc1 | ? | -35.4% | 35.6% | -10.2% | -4.1% | -6.1
Cc1noc(NS(=O)(=O)c2ccc(NC(=O)c3ccc(Cl)c(S(=O)(=O)N(C)c4ccccc4)c3)cc2)c1C | ? | 44.7µM* | -22.2% | ? | -23.4% | -15.5
O=C(O)C1C2C=CC(C3CC23)C1C(=O)N1CCc2ccccc21 (stereo not drawn) | 20µM* | -5.5% | -28.0% | -24.3% | 0.1% | .
O=C(Nc1ccc(Nc2ccccc2)cc1)c1ccccc1F | ? | ? | 2.2% | -10.1% | -7.2% | 0.0
CCOC(=O)CCCCC(=O)c1[nH]c(=O)[nH]c1CN1CCOCC1 | 35.5µM* | 15.8µM* | -36.7% | 1.8% | -1.9% | .
CCCCNc1c(-c2ccc(OC)c(Sc3ccc(OC)cc3)c2)nc2ccccn12 | 44.7µM* | 39.8µM* | -16.4% | -8.7% | -21.8% | 9.1
Fc1cccc(Cl)c1CN1CCN(c2nc3ccccc3s2)CC1 | 9.9% | 3.4% | 64.4% | -7.1% | 24.2% | 19.4
CCOC(=O)c1ccccc1Nc1cc(C)nc2nc(C)nn12 | -7.1% | -1.3% | 48.1% | 7.4% | -3.8% | -5.6
CCC1(CC)Cc2ccccc2C(CC(=O)N2CCOCC2)=N1 | 22.4µM* | 56.2µM* | -23.7% | -7.4% | 16.0% | .
O=C(O)c1ccc(-c2ccc(/C=C3\NC(=O)N(Cc4ccc(Cl)cc4)C3=O)o2)cc1Cl | 31.6µM* | 22.4µM* | 31.6µM* | 15µM* | -15.8% | -69.3*
COc1ccc(NS(=O)(=O)c2ccc3c(c2)NC(=O)CCS3)cc1Cl | -9.5% | -16.7% | 25.0%[57 µM] | -3.5% | -1.9% | 3.1
Nc1[nH]c(=O)nc(Nc2ccccc2)c1N=O | 35.5µM* | . | 34.1% | -2.0% | . | -16.0
CCOC(=O)CN1C(=O)S/C(=C/c2ccco2)C1=O | 2.8% | ? | 23.6% | -6.3% | -3.0% | 3.1
CC(=O)Nc1ccc2c(c1)C(=O)c1ccccc1C2=O | -15.1% | -27.8% | 8.0% | -7.2% | -0.9% | 2.2
CC(=O)Nc1ccc(SCC(Cc2ccccc2)N2CCN(CC(C)C)CCC2=O)cc1 (stereo not drawn) | -20.0% | . | 38.9% | . | . | .
SMILES | JMJD2A Tudor inh | BAZ2B block | HP1b binding inh | PLK1 PBD block | KAT2A inh | PI5P4K alpha inh
Cc1[nH]c2ccc(-c3n[nH]c(=S)n3Cc3ccccc3)cc2c1C | ? | ? | 9.3% | -14.5% | -4.8% | -16.4
COc1cc(/C=N/NC(=O)c2cc(C3CC3)[nH]n2)ccc1O | -3.2% | -5.3% | 52.2% | -4.1% | -5.0% | -2.3
Cc1ccc(C(OCC(O)CNCc2ccc(F)cc2)c2ccccc2)cc1 (stereo not drawn) | 79.4µM* | 39.8µM* | -34.3% | ? | -11.3% | 5.9
Cc1cccc(Cn2cc(C(=O)c3ccccc3)c(=O)c3cc4c(cc32)OCO4)c1 | -27.6% | -25.5% | 10.4% | . | -6.2% | .
O=C(O)CCN1C(=O)/C(=C2\C(=O)N(Cc3ccc(F)cc3)c3ccccc32)SC1=S | 25.1µM* | 2.51µM* | 28.2µM* | 18.9µM* | ? | 0.7
CCN1C(=O)CC2CCCC1C2 (stereo not drawn) | -4.9% | . | 10.7% | -7.4% | . | 7.5
COc1ccccc1C(=O)N=C1SC2CS(=O)(=O)CC2N1c1ccccc1 (stereo not drawn) | -3.2% | 1.5% | 9.9% | -1.7% | -16.3% | -9.4
Cc1ccc(/C=C2\SC(=S)N(CCCC(=O)Nc3ccccc3C(=O)O)C2=O)cc1 | ? | -33.3% | ? | 18.9µM* | -1.7% | -20.9
N#CC1=C(N)NC(=S)C(C(N)=O)C1c1ccc(Cl)cc1Cl (stereo not drawn) | ? | -29.5% | 2.5% | 18.9µM* | -5.4% | ?
O=C(N/N=C/c1cc2c3c(c1O)CCCN3CCC2)c1ccccc1O | 44.7µM* | 31.6µM* | -15.4% | -10.3% | -12.2% | -14.3
CN(C)c1ccc(N=Cc2ccco2)cc1 | 28.2µM* | -107.8% | 15.8µM* | -10.3% | -9.8% | .
COc1ccccc1N1CCN(C(=O)c2ccc3c(c2)N(Cc2ccccc2)C(=O)c2ccccc2S3(=O)=O)CC1 | -15.5% | -25.1% | 21.5% | . | -7.6% | .
O=C1NC(=O)/C(=C/c2ccccc2Oc2ccc(Cl)cc2)S1 | -2.7% | 1.8% | 25.1% | ? | -5.9% | -4.8
COc1ccc(OCCOc2ccc(S(=O)(=O)N3CCCC3)cc2[N+](=O)[O-])cc1 | -27.8% | -9.5% | -8.6% | -6.5% | -9.7% | -7.9
CCc1cc2c(cc3c(=O)n(CC(=O)N4CCN(C)CC4)ncn32)s1 | ? | -11.1% | 20.8% | 21.2µM* | -6.3% | -9.1
C=C(C)CN1C(=O)C2(OCCO2)c2ccccc21 | 6.3% | 6.2% | 26.0% | -7.3% | -4.9% | 0.5
Cc1cccc(CNS(=O)(=O)c2ccc(-c3ccc(=O)[nH]n3)s2)c1 | ? | -17.0% | 3.3% | 23.8µM* | -13.5% | 1.4
Cc1cccc(N2CCN(C(=O)CCCCCn3c(=S)[nH]c4ccc(N5CCOCC5)cc4c3=O)CC2)c1C | -14.7% | -12.3% | 80.2% | -4.4% | -2.9% | 2.2
CCOc1ccc(-n2c(N)c(C(=O)NCc3cccnc3)sc2=S)cc1 | -10.0% | -0.4% | -19.2% | 26.7µM* | 0.7% | 5.8
COC(=O)Nc1nnc(-c2ccncc2)s1 | -34.4% | 8.3% | ? | 26.7µM* | -15.0% | .
CN1CCc2c(c3cnc4cc(Cl)ccc4c3n2C)C1 | -12.3%[57.1 µM] | . | 7.4%[57 µM] | . | . | .
